Shown are actives, neighbours in structure and some others; about 4.1% of the full set was active somewhere.
hgDAF12 agonist: agonists of H. glycines DAF-12 nuclear receptor | activation, % at 6.8 µM | actives 1.8% (n = 370,000) | HEK293 GAL4-hgDAF12 UAS-luciferase reporter, agonist luminescence; normalized to butyrate control;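 active = activation above a cutoff set at the mean of all screened compounds plus 3 SD, cut at about 10% in these data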;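 also: 0% = DMSO wells and 100% = sodium butyrate wells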
DAX1 inh-1: NR0B1 (DAX1) inhibition; P51843; HEK293 Gal4-DAX1 luciferase reporter, luminescence; inhibition, % at 6.75 µM; actives 0.99% (n = 340,000); AID 504766;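 active = inhibition above the mean over all tested compounds plus 3 SD, cut at about 4.2% in these data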;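 also: 0% = DAX1-transfected cells with DMSO and 100% = empty-vector control cells with DMSO; inhibition shows as a rise in luminescence from relieved DAX1 repression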
Target sequence (P51843 207-470 limits assumed): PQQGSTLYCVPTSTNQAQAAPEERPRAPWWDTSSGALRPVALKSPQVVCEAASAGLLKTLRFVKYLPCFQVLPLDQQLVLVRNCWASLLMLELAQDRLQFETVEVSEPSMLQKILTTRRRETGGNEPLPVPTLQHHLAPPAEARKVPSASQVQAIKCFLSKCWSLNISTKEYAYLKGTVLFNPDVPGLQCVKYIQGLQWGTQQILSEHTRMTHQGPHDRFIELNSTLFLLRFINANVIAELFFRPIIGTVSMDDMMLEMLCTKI
ssDAF12 agonist: activators of S. stercoralis DAF-12 nuclear receptor; HEK293 ssDAF-12/GRIP1 lit1-tk-luc reporter, luminescence; % of 3 µM dafachronic acid response; activation, % at 6.8 µM; actives 1% (n = 370,000); AID 652126;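 active = activation above the mean over all tested compounds plus 3 SD, cut at about 0.9% in these data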;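 also: 0% = DMSO-only wells and 100% = 3 µM delta7-dafachronic acid wells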
hcDAF12 agonist: activates DAF-12 receptor from parasite H. contortus | HEK293 hcDAF-12 lit1-tk-luc reporter, luminescence; 0% DMSO, 100% Δ7-dafachronic acid | activation, % at 6.8 µM | actives 1.4% (n = 370,000);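 active = activation above the mean of all tested compounds plus 3 SD, cut at about 5.5% in these data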;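 also: 100% = response to 3 µM Δ7-dafachronic acid high control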
DAX1 inh-2: DAX1 (NR0B1) inhibition, primary screen | HEK293T StAR-luciferase reporter, SF-1/DAX-1 repression relief | inhibition, % at 6.8 µM | actives 1.1% (n = 370,000);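 active = inhibition above the mean over all tested compounds plus 3 SD, cut at about 3.6% in these data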;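 also: 0% = DAX-1 cells with DMSO and 100% = cells lacking DAX-1 with DMSO; higher inhibition means more luminescence from relief of DAX-1 repression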
* = called active by the depositor; nt = no result shown; ! = not confirmed by another sample.

SMILES | hgDAF12 agonist | DAX1 inh-1 | ssDAF12 agonist | hcDAF12 agonist | DAX1 inh-2
O=[N+]([O-])c1ccc(S(=O)(=O)Nc2nc(-c3ccccc3)cs2)cc1 | -2 | 0 | 0 | -1 | 0
Cc1ccc2cc(C=O)c(N3CCOCC3)nc2c1C | 1 | 0 | -2 | -1 | 0
Cc1ccsc1C(=O)OCC(=O)N1C(C)CCCC1C (centres undefined) | 2 | 3 | 0 | 0 | -1
COc1cccc(/C=C2/SC(=S)N(CC(=O)Nc3nnc(C)s3)C2=O)c1 | 0 | 1 | -1 | 1 | 0
CCOC(=O)N1CCN(C(=O)C[C@@H]2C[C@@]3(C(=O)OCC)CCC=C3N(Cc3ccc(Cl)cc3Cl)C2=O)CC1 | -3 | nt | -1 | -1 | -1
COc1ccc(OCc2cccc(C(=O)O)c2)cc1 | 5 | -6 | 0 | 5.8* | 1
CN(C)CCCN(C(=O)COc1ccc(Cl)cc1)c1nc2c(F)cccc2s1 | 1 | 1 | -1 | -1 | 0
Cc1cccc(N/N=C2/COC(C)(C)CC2=O)c1 | 13* | 1 | 0 | 5 | 3
COc1ccc(Cn2cc(CN3CC(N4CCN(CCO)CC4)CS3(=O)=O)nn2)cc1 (centres undefined) | 0 | nt | -1 | -1 | 1
Cc1ccc(Nc2nc(-c3sc(N)nc3C)cs2)cc1 | 5 | 2 | 0 | 5.8* | 1
CC1CCCCC12NC(=O)N(CC(=O)NCc1ccccc1)C2=O (centres undefined) | 3 | 0 | -1 | 1 | 0
C#Cc1cccc(NC(=O)c2ccc(Cl)cc2Cl)c1 | 12* | 2 | 0 | 4 | 2
O=C(OCc1nc2ccccc2s1)c1ccc(Br)o1 | 4 | 4.6* | 0 | 5 | 0
S=C(Nc1ccc(Cl)cc1)N1CCCCC1 | -1 | -1 | -1 | 3 | 0
CCC1=NN=C(c2ccc(F)cc2)C(c2c[nH]c3ccccc23)N1O (centres undefined) | 5 | 0 | 0.9* | 4 | -1
O=C(NC1CCCc2ccccc21)C1CCCC1 (centres undefined) | -2 | -1 | -1 | 0 | 0
Cc1ccc(-c2cc(C(=O)NN=Cc3ccc(N(C)C)cc3)[nH]n2)cc1C | 4 | nt | -1 | 3 | 0
CN(CC(=O)Nc1ccc(F)c(F)c1F)C(=O)C1CCN(C(=O)Nc2ccccc2)CC1 | -2 | 2 | -1 | 0 | 0
COc1ccc(C2CC(c3cccs3)=NN2C(=O)CN2CCCCC2)cc1 (centres undefined) | 2 | nt | 3.1* | 0 | 0
COCCN(Cc1ccc(C)cc1)C(=O)[C@H]1O[C@@H](n2cnc(C(N)=O)n2)[C@H](O)[C@@H]1O | 0 | nt | -1 | -2 | 1
COc1ccc(Cn2cc(CN3CC(N4CCCC4)CS3(=O)=O)nn2)cc1 (centres undefined) | 2 | nt | 0 | 0 | 4.4*
c1ccc(C2Nc3ccccc3-c3nc4ccccc4n32)nc1 (centres undefined) | 10 | 1 | 0 | 0 | 1
Cc1ccc(-c2ocnc2C(=O)Nc2nc(C)cs2)cc1 | 4 | 5.4* | 1.9* | 1 | 2
O=C(NC(=O)c1ccccc1O)c1ccc2c(c1)CCO2 | 12* | -2 | 1.0* | 4 | 2
O=C(COC(=O)CNS(=O)(=O)c1ccc(Br)cc1Cl)NCCc1ccccc1 | 2 | 0 | 1.4* | 2 | -4
SMILES | hgDAF12 agonist | DAX1 inh-1 | ssDAF12 agonist | hcDAF12 agonist | DAX1 inh-2
CC(C)Oc1cccc(-c2n[nH]c(=S)n2N=Cc2ccc(O)cc2O)c1 | -3 | nt | -2 | -1 | 0
CCCC(=O)NC(=S)c1c(C)n(C)n(-c2ccccc2)c1=O | -2 | 0 | 0 | 5.8* | 1
CCOC(=O)c1c(CSC(=N)N)n(-c2ccccc2)c2cc(Br)c(OC(C)=O)cc12 | -1 | 4.3* | -1 | -1 | 1
O=[N+]([O-])c1ccccc1N=NNc1ccccc1 | 3 | 0 | 1.6* | 3 | 0
Cn1ncc(Br)c1C(=O)N1CCc2ccccc21 | 3 | 0 | 0 | 5 | 1
Cc1ccc(-c2cc(C(F)F)n3ncc(C(=O)N4CCCCC4c4cccnc4)c3n2)cc1 (centres undefined) | -1 | 4.5* | 1 | 5.7* | 0
C/C(=N\NC(=O)Cc1cccs1)c1ccco1 | 2 | nt | -1 | 0 | 0
O=C(c1ccc(CSc2nc3ccncc3[nH]2)cc1)N1CCCCCC1 | 13* | -4 | 0 | 4 | 1
Cc1ccc(-c2nc3ncccc3o2)cc1N | 7 | 0 | -1 | 5.8* | 1
O=C(c1cc(COc2ccc(F)cc2Cl)on1)N1CCCCCC1 | 9 | 2 | 1 | 4 | 3
O=C(c1ccccc1)c1ccc2nc[nH]c2c1 | 7 | 0 | 0 | 6.3* | 1
C#CCn1c(=NC(=O)c2ccccc2[N+](=O)[O-])sc2cc(S(C)(=O)=O)ccc21 | -3 | -1 | -2 | 4 | -1
O=C(Nc1ccc(F)cc1F)C1CCCN1S(=O)(=O)c1cccnc1 (centres undefined) | -3 | nt | -1 | -1 | -1
Cc1nn2c(=O)[nH]cnc2c1Cl | -1 | 1 | -1 | -1 | -2
CCCc1cc(C(=O)Nc2nccs2)cs1 | 12* | 0 | -1 | 4 | 3
O=C(NC1CCCC1)c1ccc2nc[nH]c2c1 | -2 | 2 | -1 | -1 | 0
Cc1cccc(OCCNC(=O)c2cncc(Br)c2)c1 | 2 | 1 | 3.3* | 0 | 0
O=C(CSc1nc2ccccc2c(=O)n1NC(=O)c1ccccc1)c1ccc(Cl)cc1 | 12* | 3 | 0 | 3 | 3
O=[N+]([O-])c1ccc(SN2CCCCC2)c([N+](=O)[O-])c1 | 0 | nt | -1 | -2 | 1
Cc1noc(C)c1COc1ccc(C(=O)Nc2ncccc2O)cc1 | 11* | 0 | -1 | -1 | 3
O=C(Nc1cccnc1)Nc1ccc2c(c1)OCO2 | 8 | 1 | 0 | 5 | 1
Cc1ccc(OCCC(=O)OCC(=O)Nc2ccc(C)c(S(=O)(=O)N3CCOCC3)c2)cc1 | 1 | 0 | -1 | 0 | 3.7*
COC(C(=O)Nc1ccc(F)cc1F)c1ccccc1 (centres undefined) | -1 | 4.2* | -1 | -2 | 0
CCOC(=O)CSc1nc(Cc2ccccc2)nc2ccccc12 | -1 | 4.3* | -1 | -3 | 0
O=C(NCc1ccc(F)cc1)c1cnc2sccn2c1=O | 2 | -1 | -1 | -1 | -1
O=C1Nc2ccccc2OC1CC(=O)N1CCOCC1 (centres undefined) | 3 | 6.0* | -1 | 2 | 1
CN(C)S(=O)(=O)c1cccc(C(=O)N/N=C\c2ccc(-c3ccccn3)cc2)c1 | -1 | nt | -1 | -1 | -2
O=C(NCc1ccccc1)C(c1ccncc1)n1c(=O)c(-c2cc3ccccc3[nH]2)nc2ccccc21 (centres undefined) | 9 | nt | 2.7* | 5.7* | 3

Source: PubChem BioAssay (The Scripps Research Institute Molecular Screening Center)
